In PMC11006913:
Where a chain is given by its changes, count along the chain named.

Key:
Experiment in all cases: PBM; 200 nM protein, PBS
Conditions in all cases: dsDNA, one strand shown
HOXB4 = HOXB4 (Homo sapiens, UniProt P17483 148-234)
VENTX = biological target: T1, VENTX (Homo sapiens, UniProt O95231 78-163)
T1 sequence: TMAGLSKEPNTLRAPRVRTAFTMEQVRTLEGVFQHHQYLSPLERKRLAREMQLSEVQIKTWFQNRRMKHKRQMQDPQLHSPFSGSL

PAX4 [1] = biological target: T2, PAX4 (Homo sapiens, UniProt O43316 9-242, R200K)
T2 sequence: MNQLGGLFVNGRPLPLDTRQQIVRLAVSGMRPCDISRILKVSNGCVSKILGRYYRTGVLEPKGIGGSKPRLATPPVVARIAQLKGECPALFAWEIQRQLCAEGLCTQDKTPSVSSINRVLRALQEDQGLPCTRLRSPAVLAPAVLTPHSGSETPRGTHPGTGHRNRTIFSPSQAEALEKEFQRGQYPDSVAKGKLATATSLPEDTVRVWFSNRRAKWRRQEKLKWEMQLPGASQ

PAX4 [2] = biological target: T3, PAX4 (Homo sapiens, UniProt O43316 9-242)
T3 sequence: T2 sequence with K192R

PAX4 [3] = biological target: T4, PAX4 (Homo sapiens, UniProt O43316 9-242, F177V)
T4 sequence: T2 sequence with F169V, K192R

HOXC10 [4] = biological target: HOXC10 (Homo sapiens, UniProt Q9NYD6 254-340, K271E)
PAX4 [5] = biological target: T5, PAX4 (Homo sapiens, UniProt O43316 9-242, F177Y)
T5 sequence: T2 sequence with F169Y, K192R

VAX1 = VAX1 (Homo sapiens, UniProt Q5SQQ9 86-172)
PAX4 [6] = biological target: T6, PAX4 (Homo sapiens, UniProt O43316 9-242, R227W)
T6 sequence: T2 sequence with K192R, R219W

HOXA2 [7] = biological target: HOXA2 (Homo sapiens, UniProt O43364 129-215, Y150S)
HOXA2 [8] = biological target: HOXA2 (Homo sapiens, UniProt O43364 129-215)
HOXB6 = HOXB6 (Homo sapiens, UniProt P17509 132-218)
HOXC9 [9] = biological target: HOXC9 (Homo sapiens, UniProt P31274 178-260, K195R)
HOXC9 [10] = biological target: HOXC9 (Homo sapiens, UniProt P31274 178-260)
HOXC9 [11] = biological target: HOXC9 (Homo sapiens, UniProt P31274 178-260, R193K)
HOXC9 [12] = biological target: HOXC9 (Homo sapiens, UniProt P31274 178-260, R222W)
HOXB9 [13] = biological target: HOXB9 (Homo sapiens, UniProt P17482 171-250, T197M)
HOXB9 [14] = biological target: HOXB9 (Homo sapiens, UniProt P17482 171-250)
HOXB9 [15] = biological target: HOXB9 (Homo sapiens, UniProt P17482 171-250, R186Q)
HOXC10 [16] = biological target: HOXC10 (Homo sapiens, UniProt Q9NYD6 254-340)
Sequence of HOXC10 (Homo sapiens, UniProt Q9NYD6 254-340) (Q9NYD6 254-340): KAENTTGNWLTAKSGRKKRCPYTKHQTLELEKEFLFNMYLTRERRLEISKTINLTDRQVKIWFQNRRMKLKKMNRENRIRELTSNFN

Sequence of HOXA2 (Homo sapiens, UniProt O43364 129-215) (O43364 129-215): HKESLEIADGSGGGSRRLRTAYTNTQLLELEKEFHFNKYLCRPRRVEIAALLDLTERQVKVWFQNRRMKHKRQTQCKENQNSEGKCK
Sequence of HOXB9 (Homo sapiens, UniProt P17482 171-250, T197M) (P17482 171-250 T197M): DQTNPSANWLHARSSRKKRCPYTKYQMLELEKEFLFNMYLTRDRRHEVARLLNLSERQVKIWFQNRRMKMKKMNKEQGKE
Sequence of HOXC10 (Homo sapiens, UniProt Q9NYD6 254-340, K271E) (Q9NYD6 254-340 K271E): as the sequence (Q9NYD6 254-340) above, with K18E counted along it
Sequence of HOXC9 (Homo sapiens, UniProt P31274 178-260, R193K) (P31274 178-260 R193K): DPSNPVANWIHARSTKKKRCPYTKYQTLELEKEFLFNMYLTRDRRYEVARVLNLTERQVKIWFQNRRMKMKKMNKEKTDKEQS
Sequence of HOXB6 (P17509 132-218): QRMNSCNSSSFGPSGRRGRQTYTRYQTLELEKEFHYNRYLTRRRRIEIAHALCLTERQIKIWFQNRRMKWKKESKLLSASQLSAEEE
Sequence of HOXB4 (P17483 148-234): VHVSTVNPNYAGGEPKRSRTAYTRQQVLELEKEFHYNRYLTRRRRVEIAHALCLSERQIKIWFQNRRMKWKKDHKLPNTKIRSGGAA
Sequence of HOXC9 (Homo sapiens, UniProt P31274 178-260, K195R) (P31274 178-260 K195R): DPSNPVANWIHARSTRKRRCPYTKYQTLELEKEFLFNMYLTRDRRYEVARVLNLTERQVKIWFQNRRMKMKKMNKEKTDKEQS
Sequence of VAX1 (Q5SQQ9 86-172): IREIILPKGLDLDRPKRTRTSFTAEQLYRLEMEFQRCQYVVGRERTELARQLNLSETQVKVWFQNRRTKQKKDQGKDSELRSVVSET
Sequence of HOXA2 (Homo sapiens, UniProt O43364 129-215, Y150S) (O43364 129-215 Y150S): as the sequence (O43364 129-215) above, with Y22S counted along it
Sequence of HOXB9 (Homo sapiens, UniProt P17482 171-250) (P17482 171-250): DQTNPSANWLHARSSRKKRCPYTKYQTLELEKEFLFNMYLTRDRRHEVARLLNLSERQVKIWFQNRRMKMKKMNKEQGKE
Sequence of HOXC9 (Homo sapiens, UniProt P31274 178-260, R222W) (P31274 178-260 R222W): as the sequence (P31274 178-260 R193K) above, with K16R, R45W counted along it
Sequence of HOXB9 (Homo sapiens, UniProt P17482 171-250, R186Q) (P17482 171-250 R186Q): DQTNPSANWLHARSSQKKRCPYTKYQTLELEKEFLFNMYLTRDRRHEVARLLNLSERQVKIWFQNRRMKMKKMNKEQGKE
Sequence of HOXC9 (Homo sapiens, UniProt P31274 178-260) (P31274 178-260): as the sequence (P31274 178-260 R193K) above, with K16R counted along it

| Sequence | binding signal (HOXB4) | binding signal (VENTX) | binding signal (PAX4 [1]) | binding signal (PAX4 [2]) | binding signal (PAX4 [3]) | binding signal (HOXC10 [4]) | binding signal (PAX4 [5]) | binding signal (VAX1) | binding signal (PAX4 [6]) | binding signal (HOXA2 [7]) | binding signal (HOXA2 [8]) | binding signal (HOXB6) | binding signal (HOXC9 [9]) | binding signal (HOXC9 [10]) | binding signal (HOXC9 [11]) | binding signal (HOXC9 [12]) | binding signal (HOXB9 [13]) | binding signal (HOXB9 [14]) | binding signal (HOXB9 [15]) | binding signal (HOXC10 [16]) |
| --- | --- | --- | --- | --- | --- | --- | --- | --- | --- | --- | --- | --- | --- | --- | --- | --- | --- | --- | --- | --- |
| CCTAATTA | 13.5 upbm affinity estimate (log intensity, higher = more binding, comparable within an allelic series) | 13 upbm affinity estimate (log intensity, higher = more binding, comparable within an allelic series) | 12.1 upbm affinity estimate (log intensity, higher = more binding, comparable within an allelic series) | 12.6 upbm affinity estimate (log intensity, higher = more binding, comparable within an allelic series) | 10.8 upbm affinity estimate (log intensity, higher = more binding, comparable within an allelic series) | 11.8 upbm affinity estimate (log intensity, higher = more binding, comparable within an allelic series) | 11.3 upbm affinity estimate (log intensity, higher = more binding, comparable within an allelic series) | 13.8 upbm affinity estimate (log intensity, higher = more binding, comparable within an allelic series) | 11.2 upbm affinity estimate (log intensity, higher = more binding, comparable within an allelic series) | 10.8 upbm affinity estimate (log intensity, higher = more binding, comparable within an allelic series) | 13.2 upbm affinity estimate (log intensity, higher = more binding, comparable within an allelic series) | 12.1 upbm affinity estimate (log intensity, higher = more binding, comparable within an allelic series) |  |  |  |  |  |  |  |  |
| GTCAATTA | 13.3 upbm affinity estimate (log intensity, higher = more binding, comparable within an allelic series) |  |  |  |  |  |  | 13.3 upbm affinity estimate (log intensity, higher = more binding, comparable within an allelic series) |  | 10.7 upbm affinity estimate (log intensity, higher = more binding, comparable within an allelic series) | 12.3 upbm affinity estimate (log intensity, higher = more binding, comparable within an allelic series) | 11.7 upbm affinity estimate (log intensity, higher = more binding, comparable within an allelic series) | 11.9 upbm affinity estimate (log intensity, higher = more binding, comparable within an allelic series) | 12 upbm affinity estimate (log intensity, higher = more binding, comparable within an allelic series) | 11.9 upbm affinity estimate (log intensity, higher = more binding, comparable within an allelic series) | 10.7 upbm affinity estimate (log intensity, higher = more binding, comparable within an allelic series) |  |  |  |  |
| AAATTAAT | 12.9 upbm affinity estimate (log intensity, higher = more binding, comparable within an allelic series) |  | 11.9 upbm affinity estimate (log intensity, higher = more binding, comparable within an allelic series) | 12.4 upbm affinity estimate (log intensity, higher = more binding, comparable within an allelic series) | 10.7 upbm affinity estimate (log intensity, higher = more binding, comparable within an allelic series) |  | 11.2 upbm affinity estimate (log intensity, higher = more binding, comparable within an allelic series) | 12.7 upbm affinity estimate (log intensity, higher = more binding, comparable within an allelic series) | 11.1 upbm affinity estimate (log intensity, higher = more binding, comparable within an allelic series) |  |  | 11.8 upbm affinity estimate (log intensity, higher = more binding, comparable within an allelic series) | 12.6 upbm affinity estimate (log intensity, higher = more binding, comparable within an allelic series) |  | 12.5 upbm affinity estimate (log intensity, higher = more binding, comparable within an allelic series) |  | 10.1 upbm affinity estimate (log intensity, higher = more binding, comparable within an allelic series) | 11.8 upbm affinity estimate (log intensity, higher = more binding, comparable within an allelic series) | 11.5 upbm affinity estimate (log intensity, higher = more binding, comparable within an allelic series) |  |
| ATTAATAG | 13 upbm affinity estimate (log intensity, higher = more binding, comparable within an allelic series) |  |  |  |  | 12 upbm affinity estimate (log intensity, higher = more binding, comparable within an allelic series) |  | 12.6 upbm affinity estimate (log intensity, higher = more binding, comparable within an allelic series) |  |  |  | 12 upbm affinity estimate (log intensity, higher = more binding, comparable within an allelic series) | 12.7 upbm affinity estimate (log intensity, higher = more binding, comparable within an allelic series) | 12.6 upbm affinity estimate (log intensity, higher = more binding, comparable within an allelic series) | 12.6 upbm affinity estimate (log intensity, higher = more binding, comparable within an allelic series) | 11.1 upbm affinity estimate (log intensity, higher = more binding, comparable within an allelic series) | 10.1 upbm affinity estimate (log intensity, higher = more binding, comparable within an allelic series) | 11.9 upbm affinity estimate (log intensity, higher = more binding, comparable within an allelic series) | 11.7 upbm affinity estimate (log intensity, higher = more binding, comparable within an allelic series) | 12.2 upbm affinity estimate (log intensity, higher = more binding, comparable within an allelic series) |
| TAATTGCA |  |  |  |  |  | 11.8 upbm affinity estimate (log intensity, higher = more binding, comparable within an allelic series) |  |  |  | 11 upbm affinity estimate (log intensity, higher = more binding, comparable within an allelic series) | 12.3 upbm affinity estimate (log intensity, higher = more binding, comparable within an allelic series) | 12.1 upbm affinity estimate (log intensity, higher = more binding, comparable within an allelic series) |  |  |  |  | 10.2 upbm affinity estimate (log intensity, higher = more binding, comparable within an allelic series) |  |  |  |
